Hits are enriched below; roughly 2.6% of the tested compounds scored in any of these assays.
Cruzain inh Det: qHTS Assay for Promiscuous and Specific Inhibitors of Cruzain (with detergent); Cruzipain (Trypanosoma cruzi), P25779; purified cruzain, Z-FR-AMC fluorescence, 0.01% Triton; Potency, µM, usual class: inhibitors; 200,000 compounds, 0.43% hits; also: nearly all actives have a fitted effect of over 40% in size
Target sequence (P25779 123-467 limits assumed): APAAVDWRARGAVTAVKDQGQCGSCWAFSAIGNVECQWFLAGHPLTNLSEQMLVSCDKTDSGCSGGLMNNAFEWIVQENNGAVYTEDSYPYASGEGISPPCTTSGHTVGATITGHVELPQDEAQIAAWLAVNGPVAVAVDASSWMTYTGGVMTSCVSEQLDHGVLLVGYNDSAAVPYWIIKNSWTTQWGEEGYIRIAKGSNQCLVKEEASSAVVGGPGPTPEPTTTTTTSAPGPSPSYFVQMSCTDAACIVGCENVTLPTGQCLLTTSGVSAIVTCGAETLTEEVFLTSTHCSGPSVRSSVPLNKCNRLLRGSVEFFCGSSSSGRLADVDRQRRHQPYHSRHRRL
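Z-FR-AMC hydrolysis (2 uM substrate) by cruzain (1.5 nM) monitored kinetically at ex 360/em 450 nm after 15 min room-temperature compound exposure; 0.01% Triton X-100, pH 5.5, 5 mM DTT.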
Cruzain noTriton: qHTS Assay for Promiscuous and Specific Inhibitors of Cruzain (without detergent); Cruzipain (Trypanosoma cruzi), P25779; purified cruzain, Z-FR-AMC fluorescence, no detergent; Potency, µM, hits mostly inhibitors; 200,000 compounds, 2.3% hits; AID 1476, 2009; also: nearly all actives have a fitted effect of over 40% in size
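Detergent-free condition (0.00005% Triton X-100) in acetate buffer pH 5.5 with DTT. 1.5 nM enzyme and compound were pre-mixed 15 min, then 2 uM Z-FR-AMC substrate added; reaction progress from fluorescence change between first and third reads (60 s).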
Hits are given with their value; . = inactive; ? = inconclusive. Calls follow the shape of the dose curve; as a rule, active = well fitted curve in the direction sought with a large enough effect; inconclusive = small, poorly fitted or top-dose-only effect, or another doubt; inactive = no such curve, though single readings can be large; an effect the other way counts as inactive or inconclusive.

SMILES	Cruzain inh Det	Cruzain noTriton
Cn1nnc2cc(C(=O)N3CCCCCC3)ccc21	.	.
N/C(=N\N=C\c1ccnc2ccccc12)SC1CC(=O)N(c2ccc(Br)cc2)C1=O (stereo unspecified)	.	10µM
O=C(COc1ccc2ccccc2c1)Nc1cccc(C(=O)Nc2ccccc2C(=O)O)c1	31.6µM	?
CC1=C(\C=C/C(C)=C/C=C\C(C)=C\C(=O)O)C(C)(C)CCC1	.	?
COCCCNC(=O)CCn1c(=O)c2ccccc2n(CC(=O)Nc2c(C)cc(C)cc2C)c1=O	.	.
COc1cccc(C2CC(c3cccs3)=NN2C(=O)CSc2nc3c(cnn3-c3ccc(F)cc3)c(=O)[nH]2)c1OC (stereo unspecified)	3.55µM	?
CCN(CC)CCN1CCn2c3c(c4cc(C)ccc42)CCCC31 (stereo unspecified)	.	.
COc1ccc(C2=CSC(/N=C/c3ccc(F)cc3)=NN2)cc1	.	12.6µM
Cc1ccc(-n2c(=S)[nH]c3nc4c(cc3c2=O)COC(C)(C)C4)cc1	.	?
Cc1cc(C(=O)N/N=C/c2cccc([N+](=O)[O-])c2)c(C)n1-c1ccccc1	.	.
Cc1scc(C(=O)Nc2ccon2)c1-c1ccccc1	.	.
Cc1ccc(C)c(NC(=S)NC(NC(=O)Cc2ccccc2)C(Cl)(Cl)Cl)c1 (stereo unspecified)	.	25.1µM
CC(C)c1ccc(/C=C(/C#N)c2nnc(NC(=O)c3ccccc3)s2)cc1	.	12.6µM
CCOC(=O)c1c(-c2cccc([N+](=O)[O-])c2)csc1NC(=O)CCCOc1ccccc1	.	31.6µM
Cc1ncc(CO)c2c1Oc1nc(-c3ccccc3F)nc(SCC(=O)N3CCCCC3)c1C2	.	.
Cc1ccc(Cl)cc1N1CCN(C(c2ccc(C#N)cc2)c2nnnn2C2CCCC2)CC1 (stereo unspecified)	.	20µM
Cc1cc2nc(-c3cc(NC(=O)c4cc5ccccc5o4)ccc3Cl)oc2cc1C	.	13µM
COc1ccc(N2CCC(CNC(=S)Nc3cccc(C)c3)C2)cc1 (stereo unspecified)	.	.
COc1ccc(CN=Cc2[nH]c3ccc(Br)c(Cl)c3c2O)cc1	.	25µM
CCOc1ncccc1C(=O)OCC(=O)Nc1ccc(-c2nc3ccc(C)cc3s2)cc1	.	.
Cn1cccc1/C=C1\SC(=O)N(CC(=O)Nc2ccc(Cl)cc2)C1=O	.	?
Cc1ccc(C)c(NC(=O)CSc2nnc(-c3ccccc3)o2)c1	.	.
O=C(CSc1nc2ccc(Cl)cc2[nH]1)NCc1ccco1	.	.
O=C(c1ccc(F)cc1)c1ccc(N2CCCC2)cc1	.	.
Cc1ccccc1CS(=O)(=O)c1nnc([C@H](Cc2ccccc2)NC(=O)OC(C)(C)C)o1	14µM	?
SMILES	Cruzain inh Det	Cruzain noTriton
COc1ccc(NC(=O)[C@@H]2[C@@H]3C(=O)N(C4CCCCC4)C(=O)[C@@H]3C3c4ccccc4C=CN32)cc1 (stereo partly specified)	.	16µM
Cc1ccc(NC(=O)CN2C(=O)S/C(=C\C(=O)Nc3ccc(Cl)cc3)C2=O)cc1	.	10µM
O=C(COc1ccccc1)Nc1sc2c(c1C(=O)Nc1ccccc1Cl)CCCCC2	.	.
Cc1cccc(N=C2NC(=O)/C(=C/c3cccs3)S2)c1	.	?
O=C(CCCn1c(SCC(=O)NCC2CCCO2)nc2ccccc2c1=O)NCc1ccccc1 (stereo unspecified)	.	.
O=C(CSc1nc2c(cnn2-c2ccc(F)cc2)c(=O)[nH]1)N1CCCCC1	.	.
Cc1ccc(N2C(=O)CS(=O)(=O)C23C(=O)N(Cc2ccccc2C)c2ccccc23)cc1Cl (stereo unspecified)	.	2µM
O=C(Nc1ccc(F)cc1)Nc1ccc(N2CCCC2)c(S(=O)(=O)Nc2ccccc2Cl)c1	.	3.16µM
COc1ccc(N2C(=O)CC(S/C(N)=N/N=C/c3ccnc4ccccc34)C2=O)cc1 (stereo unspecified)	25µM	10µM
O=C(Oc1ccc2c(c1)O/C(=C\c1ccncc1)C2=O)c1ccccc1	.	.
CCOC(=O)c1c(-c2cccc([N+](=O)[O-])c2)csc1NC(=O)CCCOc1ccccc1OC	.	.
N#Cc1cccc(NC(=O)c2nc(-c3ccccc3)n(-c3ccccc3)n2)c1	.	.
CC(=O)Oc1ccc(C(=O)[C@H]2[C@H]3C(=O)N(c4ccccc4)C(=O)[C@H]3[C@@H]3C=CC=NN32)cc1	.	.
Cc1ccc(N=Nc2c(O)c(S(=O)(=O)O)cc3cc(S(=O)(=O)O)ccc23)c(C)c1	.	.
Cc1ccc(C)c(N2CCN(C(=O)c3ccc4nc(-c5ccco5)c(-c5ccco5)nc4c3)CC2)c1	.	.
COC(=O)c1nnn(CC(=O)NC(=O)Nc2ccccc2F)c1C(=O)OC	.	.
C=CCn1ncc(OC)c(Cl)c1=O	.	.
COc1ccc(C2c3c(ccc4ccccc34)Oc3ncn4nc(Cc5ccc(OC)c(OC)c5)nc4c32)cc1 (stereo unspecified)	.	.
Cc1cccc(NC(=S)N/N=C/c2cccc([N+](=O)[O-])c2)c1	.	.
CCC(C)c1ccc(OCC(=O)O)cc1 (stereo unspecified)	.	.
Cc1ccc2nc(-c3ccc(NC(=O)COc4ccccc4)cc3)sc2c1	.	?
COC(=O)c1cc(CSc2nc3ccc(C)cc3[nH]2)oc1C	.	.
Cc1sc(NC(=S)NC(=O)c2cccs2)nc1-c1ccc(C(C)C)cc1	.	10µM
Cc1ccccc1N1CC(C(=O)Nc2nnc(SCC(=O)Nc3nccs3)s2)CC1=O (stereo unspecified)	.	.
COc1ccccc1/C=C\C=N\n1c(C2CCCCC2)n[nH]c1=S	.	6.3µM
SMILES	Cruzain inh Det	Cruzain noTriton
O=C(NC1c2ccccc2-c2ccccc21)c1ccco1	.	.
CCOC(=O)c1ccc(NC(=O)c2ccc3c(c2)c(C)c(C)n3Cc2ccc(F)cc2)cc1	.	7.9µM
CCC(C)(C)C(=O)Nc1ncc(S(=O)(=O)c2ccc([N+](=O)[O-])cc2)s1	.	.
CC1CCN(C(=O)c2ccc(-n3cnnn3)cc2)CC1	.	.
N#Cc1ccc(-c2ccc(Cl)cc2)nc1SCC(=O)c1cccc(Cl)c1	.	10µM
COc1cccc([C@@H]2Nc3ccc(C(=O)O)cc3[C@@H]3C=CC[C@@H]32)c1OC	.	.
CCOC(=O)N1CCN(C(=O)CSc2nc3c(cnn3-c3ccccc3)c(=O)[nH]2)CC1	.	.
COc1cccc(-c2cc(C(=O)Nc3ccc(F)cc3)[nH]n2)c1	.	?
COC(=O)N1CCC2(CC1)CN(c1cccc(-c3ccccc3)c1)C2	.	?
N#Cc1ccc(-c2ccccc2)nc1SCC(=O)c1cccc(Cl)c1	.	13µM
CSc1nncc(/C(C)=N\Nc2ccccc2)n1	.	.
COc1ccc(NC(=O)N2CCCC3(CCNCC3)C2)cc1	.	.
Fc1cccc(CSc2nc3ccncc3[nH]2)c1	.	.
CC(C)c1ccc(NC(=O)Nc2cc3sccc3n2C)cc1	.	7.94µM
Cc1c(Br)c([N+](=O)[O-])nn1CCCC(=O)Nc1sc2c(c1C#N)CCC2	.	.
CCc1ccc(NC(=O)CS(=O)CC(=O)NC(C)CCc2ccco2)cc1 (stereo unspecified)	.	25µM
CCNc1sc(C(=O)c2cccs2)c(N)c1-c1nc2ccccc2s1	.	7.9µM
COc1cc(/C(C)=N/NC(=S)NC(C)C)cc(OC)c1OC	.	.
O=[N+]([O-])c1cccc(/C=N\N2CCN(c3ccc(Cl)cc3)CC2)c1	.	25µM

Assay outcomes (PubChem BioAssay)
